# In PubChem BioAssay AID1508619 (National Center for Advancing Translational Sciences (NCATS), 2020):
# Inconclusive results are not listed. A call without a number means that no potency is given here. Activity calls are given as the source filed them. Calls come from the whole dose curve; as a rule, active = well fitted inhibition curve with a large enough effect; inconclusive = small, poorly fitted or top-dose-only effect; inactive = no such curve, though single readings can be large or run the other way.
# Test: Counterscreen qHTS for Identification of Calcium Integrin Binding Protein 1 (CIB1) Competitor
# Conditions: series mostly up to 114 µM
# Procedure, shortened: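 Compounds (final up to 114 uM) preincubated 15 min at room temperature with 1 uM CIB1-GST in calcium-containing HEPES pH 7.4 buffer; 100 nM scrambled FITC peptide added, and fluorescence polarization (480/540) measured after another 15 min.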
# Potency is the fitted concentration of half-maximal effect.
row,SMILES,Potency
1,O=C(NC(c1ccco1)c1cc(Cl)c2cccnc2c1O)c1cccs1 (stereo unspecified),inactive
2,O=C1CCCC2=C1C(c1[nH]ncc1Cl)N=C(Nc1nc3ccccc3o1)N2 (stereo unspecified),inactive
3,Nc1ccc(CNc2ccc([S+](=O)([O-])Nc3nccs3)cc2)c(O)c1,50.1 µM (active)
4,NC(=O)c1ncn([C@@H]2O[C@H](CO)[C@@H](O)[C@H]2O)c1O,inactive
5,CS(=O)(=O)c1ccc(C(=O)OCC(=O)N2CCC(Cc3ccccc3)CC2)cc1[N+](=O)[O-],inactive
6,O=C1CCCC2=C1C(c1ccncc1)N=C(Nc1nc3ccccc3o1)N2 (stereo unspecified),inactive
7,O=[S+]([O-])(Nc1nccs1)c1ccc(NCc2cc(F)cc(Cl)c2O)cc1,inactive
8,CCc1oc2ccccc2c1C(=O)c1cc(Br)c(O)c(Br)c1,inactive
9,Cc1cc(C(C#N)c2ccc(Cl)cc2)c(Cl)cc1NC(=O)c1cc(I)cc(I)c1O (stereo unspecified),inactive
10,C=Cc1c(C)c2cc3[nH]c(cc4nc(cc5nc(cc1[nH]2)C(C)=C5CCC(=O)O)C(CCC(=O)O)=C4C)c(C)c3C=C,25.1 µM (active)
11,OCc1ccc(-c2ccc(-c3ccc(CO)s3)o2)s1,inactive
12,CC1CCC2(C1)N=C(Nc1nc3ccccc3o1)NC1=C2C(=O)CCC1 (stereo unspecified),inactive
13,CCc1oc2ccccc2c1C(=O)c1cc(I)c(O)c(I)c1,100 µM (active)
14,O=S(=O)(Nc1nc2ccccc2s1)c1ccc(NCc2ccc(Br)cc2O)cc1,inactive
15,CSC(Cc1ccc(Cl)cc1)C(=O)Nc1ccc(Cl)cc1C(=O)O (stereo unspecified),inactive
16,CN1CCCN(C(=O)c2cccc(-c3ccc(C=C4C(=O)Nc5ccc(Cl)cc54)o3)c2)CC1,35.5 µM (active)
